# Records with an inconclusive call do not appear. A call without a number means that no potency is given here. The source made the active and inactive calls. Calls follow the shape of the dose curve; as a rule, active = well fitted curve in the direction sought with a large enough effect; inconclusive = small, poorly fitted or top-dose-only effect, or another doubt; inactive = no such curve, though single readings can be large; an effect the other way counts as inactive or inconclusive.
# Tests used:
# [1] = biological target: Voltage-gated inwardly rectifying potassium channel KCNH2 (Homo sapiens) (UniProt Q12809); assay: qHTS Assay for Small Molecule Inhibitors of the Human hERG Channel Activity (AID 588834);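 also: lower thallium flux fluorescence means stronger hERG block; nearly all actives have a fitted effect of over 50% in size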; also: potency is read from the fitted curve at half-maximal effect
# Voltage-gated inwardly rectifying potassium channel KCNH2 (Homo sapiens), sequence (Q12809 whole entry, looked up): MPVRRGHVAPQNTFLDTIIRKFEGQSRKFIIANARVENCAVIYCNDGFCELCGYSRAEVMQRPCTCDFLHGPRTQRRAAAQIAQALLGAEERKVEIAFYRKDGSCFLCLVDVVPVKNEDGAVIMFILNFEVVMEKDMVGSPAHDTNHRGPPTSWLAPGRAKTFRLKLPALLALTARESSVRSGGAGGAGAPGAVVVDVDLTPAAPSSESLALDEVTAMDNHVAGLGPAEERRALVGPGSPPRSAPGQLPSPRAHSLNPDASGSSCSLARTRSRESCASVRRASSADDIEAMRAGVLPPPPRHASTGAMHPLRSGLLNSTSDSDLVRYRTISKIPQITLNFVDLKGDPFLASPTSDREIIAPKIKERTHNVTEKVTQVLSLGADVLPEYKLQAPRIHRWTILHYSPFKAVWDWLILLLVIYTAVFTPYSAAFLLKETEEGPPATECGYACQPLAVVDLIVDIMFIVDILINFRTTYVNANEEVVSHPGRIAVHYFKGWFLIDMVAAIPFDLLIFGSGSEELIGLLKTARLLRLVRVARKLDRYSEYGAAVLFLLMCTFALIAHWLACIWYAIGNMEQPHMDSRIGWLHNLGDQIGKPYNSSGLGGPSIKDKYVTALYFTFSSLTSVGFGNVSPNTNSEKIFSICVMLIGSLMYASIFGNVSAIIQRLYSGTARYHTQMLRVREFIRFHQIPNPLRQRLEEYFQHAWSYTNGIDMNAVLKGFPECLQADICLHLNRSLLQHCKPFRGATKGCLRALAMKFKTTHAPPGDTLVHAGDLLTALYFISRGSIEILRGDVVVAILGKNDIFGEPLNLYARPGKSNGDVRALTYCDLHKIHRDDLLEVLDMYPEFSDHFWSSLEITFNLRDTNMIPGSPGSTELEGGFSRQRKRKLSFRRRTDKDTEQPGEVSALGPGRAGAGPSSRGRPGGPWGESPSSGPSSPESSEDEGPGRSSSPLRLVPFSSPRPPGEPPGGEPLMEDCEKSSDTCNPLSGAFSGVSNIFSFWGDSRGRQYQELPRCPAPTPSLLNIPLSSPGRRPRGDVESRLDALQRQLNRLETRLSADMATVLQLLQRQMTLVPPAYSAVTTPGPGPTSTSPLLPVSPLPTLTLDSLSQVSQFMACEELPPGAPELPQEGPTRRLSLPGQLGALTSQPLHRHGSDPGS
# How it was run: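 Measured: FluxOR fluorescence after thallium stimulation in U2OS cells transduced with hERG by baculovirus. Compounds pre-incubated around 10 min; medium Opti-MEM with 2% FCS. AC50 from Hill equation.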
# [2] = biological target: Luciferin 4-monooxygenase (Photinus pyralis) (UniProt P08659); assay: Biochemical firefly luciferase enzyme assay for NPC (AID 624030);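 also: purified P. pyralis luciferase at 10 nM with luciferin and ATP substrate; series mostly up to about 59 µM; nearly all actives have a fitted effect of over 70% in size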
# Luciferin 4-monooxygenase (Photinus pyralis), sequence (P08659 whole entry, looked up): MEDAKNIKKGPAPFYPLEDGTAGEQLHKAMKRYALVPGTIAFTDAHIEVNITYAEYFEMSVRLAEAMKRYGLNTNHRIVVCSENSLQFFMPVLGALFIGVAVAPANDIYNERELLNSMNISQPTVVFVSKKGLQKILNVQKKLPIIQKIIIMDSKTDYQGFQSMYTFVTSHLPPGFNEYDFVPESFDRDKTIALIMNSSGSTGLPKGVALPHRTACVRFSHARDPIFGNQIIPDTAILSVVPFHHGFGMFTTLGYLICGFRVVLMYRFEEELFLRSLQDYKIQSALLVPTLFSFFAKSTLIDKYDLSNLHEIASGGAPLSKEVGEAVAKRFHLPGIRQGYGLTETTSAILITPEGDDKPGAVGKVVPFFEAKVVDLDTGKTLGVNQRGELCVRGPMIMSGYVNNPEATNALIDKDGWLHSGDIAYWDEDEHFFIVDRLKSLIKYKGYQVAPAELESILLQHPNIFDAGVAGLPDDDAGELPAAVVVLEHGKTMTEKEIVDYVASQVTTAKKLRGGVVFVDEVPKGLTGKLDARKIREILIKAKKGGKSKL
# How it was run: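 Direct inhibition of firefly luciferase enzyme (10 nM final, 50 mM Tris Acetate) assessed by luminescence within 5 minutes. Percent activity scaled between DMSO and PTC124 positive control, with concentration-effect curves classified by fit quality and response.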
# [3] = S16 Schwann cell viability assay (CellTiter-Glo assay) (AID 624031);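 also: native untransfected S16 rat Schwann cells; cellular ATP luminescence as a viability measure; series mostly up to about 58 µM; nearly all actives have a fitted effect of over 70% in size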
# How it was run: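 Rat S16 Schwann cells without reporter constructs received compound or DMSO for 24 h at 37 °C under 5% CO2. Cellular ATP was then quantified by CellTiter-Glo luminescence, with vehicle wells defined as 0% activity and cell-free wells as reference.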
# [4] = S16 Schwann cell PMP22 intronic element firefly luciferase assay (AID 624032); also: nearly all actives have a fitted effect of over 30% in size; also: potency is read from the fitted curve at half-maximal effect
# How it was run: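 Luciferase reporter of PMP22 intronic-element expression in stably transfected S16 rat Schwann cells, read by ONE-Glo luminescence after 24 h compound exposure at 37 C. Activity scaled between DMSO (0%) and positive-control PTC124; concentration-effect curves quality-classified.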
Compound,Potency [1],Potency [2],Potency [3],Potency [4]
CCCC[N+]1(C)[C@@H]2CC(OC(=O)[C@H](CO)c3ccccc3)C[C@H]1[C@@H]1O[C@@H]12 (stereo not given in full),inactive,,,
CCN(CC)C(C)C(=O)c1ccccc1 (stereo not given),inactive,inactive,inactive,inactive
COC(=O)C1=CCCN(C)C1,inactive,inactive,inactive,inactive
CCN(CC)CCOC(=O)C(C)(c1ccccc1)c1ccccc1,3550 nM (active),inactive,inactive,inactive
CCS(=O)(=O)C(C)(C)S(=O)(=O)CC,inactive,inactive,inactive,inactive
O=C1NCN(c2ccccc2)C12CCN(CCCOc1ccc(F)cc1)CC2,355 nM (active),inactive,inactive,
CCCC(C)C1(CC)C(=O)N=C(S)NC1=O (stereo not given),inactive,,,
CCOC(=O)NC(O)C(Cl)(Cl)Cl (stereo not given),inactive,inactive,inactive,inactive
Oc1ccc2[nH]cc(CCCCN3CC=C(c4ccccc4)CC3)c2c1,1260 nM (active),inactive,inactive,9070 nM (active)
C#C[C@]1(O)CC[C@H]2[C@@H]3CCC4=CC(=O)CCC4=C3C=C[C@@]21CC,inactive,inactive,,
CCN(Cc1ccc(Cl)nc1)/C(=C/[N+](=O)[O-])NC,inactive,inactive,inactive,inactive
C#C[C@]1(O)C=C[C@H]2[C@@H]3CCC4=CC(=O)CC[C@@H]4[C@H]3CC[C@@]21CC,inactive,,,
CC(C)C(Br)C(=O)NC(N)=O (stereo not given),inactive,inactive,inactive,
c1ccc2nc(N3CCNCC3)ccc2c1,inactive,inactive,inactive,inactive
ClC1=C(Cl)C2(Cl)C(CBr)CC1(Cl)C2(Cl)Cl (stereo not given),22400 nM (active),inactive,inactive,
CC(C)(C)OC(=O)c1ncn2c1[C@@H]1CCCN1C(=O)c1c(Br)cccc1-2,inactive,inactive,inactive,inactive
CC(N)C(=O)OC(C)(C)Cc1ccc(Cl)cc1 (stereo not given),inactive,,,
C[N+]1(CCC(C(N)=O)(c2ccccc2)c2ccccc2)CCCCC1,inactive,inactive,inactive,inactive
CCC1(CC)C(=O)NC(=O)NC1=O,inactive,inactive,inactive,inactive
CC(C)[N+](C)(CCC(C(N)=O)(c1ccccc1)c1ccccc1)C(C)C,inactive,inactive,inactive,inactive

Compound,Potency [1],Potency [2],Potency [3],Potency [4]
NCc1cccnc1,inactive,inactive,inactive,
C[C@]12C=CC(=O)C=C1CC[C@@H]1[C@@H]2CC[C@@]2(C)[C@H]1CC[C@]2(C)O,inactive,inactive,inactive,inactive
CNC(=O)NC(O)C(Cl)(Cl)Cl (stereo not given),inactive,inactive,inactive,inactive
O=C(CCCN1CCC(n2c(=O)[nH]c3ccccc32)CC1)c1ccc(F)cc1,355 nM (active),inactive,inactive,inactive
CC1=C2[C@H]3OC(=O)[C@@H](C)[C@@H]3CC[C@@]2(C)C=CC1=O,inactive,,,
OC(O)C(Cl)(Cl)Cl,inactive,inactive,inactive,
CN1C(=O)CN=C(c2ccccc2)c2cc([N+](=O)[O-])ccc21,inactive,inactive,inactive,inactive
C[C@H](N)[C@H](O)c1ccc(O)c(O)c1,inactive,,,
COc1ccc(CN2CCNCC2)c(OC)c1OC,inactive,inactive,inactive,inactive
NC(=O)OCCCc1ccccc1,inactive,inactive,inactive,inactive
C[C@@H]1CC[C@H]2[C@@H](C)C(=O)O[C@@H]3O[C@@]4(C)CC[C@@H]1[C@]32OO4,inactive,,,
Clc1ccc(C(OCCN2CCCCC2)c2ccccc2)cc1 (stereo not given),891 nM (active),,,
C[N+](C)(C)CCOC(=O)C(O)(c1ccccc1)c1ccccc1,inactive,inactive,inactive,inactive
CC(C)NCC(O)c1ccc(N)c(C#N)c1 (stereo not given),inactive,inactive,inactive,inactive
Cc1ncc2n1-c1ccc(Cl)cc1C(c1ccccc1F)=NC2,inactive,inactive,inactive,
C=CCN1CC[C@]23CCCC[C@H]2[C@H]1Cc1ccc(O)cc13,inactive,,,
C[C@]12CC[C@H]3[C@@H](CCC4=CC(=O)CC[C@@H]43)[C@@H]1CC[C@@H]2O,,inactive,,
NC1(c2ccccc2)CCCCC1,,inactive,,
O=C(N[C@@H]1N=C(c2ccccc2F)c2cccc3c2N(CC3)C1=O)c1cc2ccccc2[nH]1,,inactive,,
O=C(O)Cc1ccccc1,,inactive,,
CC1N=C(N)OC1c1ccccc1 (stereo not given),,inactive,,
